tim10-1 inh: inhibits growth of tim10-1 mutant yeast; inhibition, % at 20 µM; S. cerevisiae tim10-1 ts strain growth, BacTiter-Glo, 24 h; AID 463190; 330,000 tested, 2.2% active;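 active means inhibition of at least 40%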;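 further: mutant grown at 25 °C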
TIM10 inh: TIM10 yeast growth inhibition. S. cerevisiae TIM10 strain growth, BacTiter-Glo luminescence, 24 h. inhibition, % at 10 µM. 330,000 tested, 1.4% active;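 active means inhibition of 40% or more at the single tested concentration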;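 further: wild-type TIM10 isogenic control strain grown at permissive 25 °C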
NALP3 yeast inh: inhibitors of NALP3 inflammasome in yeast; Yeast reconstituted NLRP3/ASC/caspase-1, beta-gal luminescence, 24 h; inhibition, % at 10 µM; 330,000 tested, 0.39% active; AID 2825;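 active means inhibition of 50% or more; inactive means inhibition below 50%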
PfHsp90 yeast 2: reduces growth (ATP signal) of yeast expressing P. falciparum Hsp90. S. cerevisiae expressing PfHsp90, BacTiter-Glo ATP, 48 h; yeast lacking PDR1 and PDR3 efflux regulators. AID 504621. inhibition, % at 9.4 µM. 310,000 tested, 0.32% active;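 active means every replicate shows inhibition above about 80%, whatever the replicate mean, limit read from the data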
tim23-1 inh: inhibits growth of tim23-1 mutant yeast. AID 463212. 330,000 tested, 1.3% active. S. cerevisiae tim23-1 growth, BacTiter-Glo luminescence, 24 h. inhibition, % at 20 µM;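 active means growth inhibition of the mutant yeast at or above 50%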;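 further: temperature-sensitive mutant grown at 25 °C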
NALP3 yeast conf: confirmation of NALP3 inhibitors in yeast; yeast expressing human NALP3, luminescence; 1,300 tested, 81% active; shares compounds with NALP3 yeast inh; inhibition, % at 10 µM; in the data active means inhibition above about 48%
Casp1-ASC yeast: caspase-1-ASC yeast counter-screen hit; yeast expressing Caspase-1-ASC, luminescence counter screen; inhibition, % at 10 µM; 1,000 tested, 66% active; shares compounds with NALP3 yeast inh
NALP3 yeast rt: retest-confirmed inhibitor of NALP3 in yeast; 1,000 tested, 53% active; AID 488794; inhibition, % at 10 µM; yeast expressing human NALP3, luminescence read-out; shares compounds with NALP3 yeast inh
Numbers stand for hits; i = inactive; nt = no result given. An excerpt weighted towards active compounds, which were near 3.7% of everything screened. Unless noted, no stated cut-off is given here; in the data, active means inhibition above about 50%; inactive means the rest.

SMILES	tim10-1 inh	TIM10 inh	NALP3 yeast inh	PfHsp90 yeast 2	tim23-1 inh	NALP3 yeast conf	Casp1-ASC yeast	NALP3 yeast rt
COc1ccc(NC(=O)c2cc(S(=O)(=O)N3CCCCC3)c[nH]2)cc1	i	i	i	i	i	nt	nt	nt
CC(=O)N(/N=C1\Sc2ccccc2C1=O)c1ccccc1C	i	i	53.9	nt	i	48.0	i	i
CCCCCCCCC(=O)N1CCN(c2cc3c(cc2F)c(=O)c(C(=O)O)cn3CC)CC1	i	i	57.4	i	i	51.7	i	i
CCOc1ccc(N2CC(C(=O)NCCCc3ccccc3)CC2=O)cc1 (stereo not given)	i	i	i	i	i	nt	nt	nt
CCC1Nc2ncnc(N3CCN(c4ccccn4)CC3)c2N(Cc2ccc(Br)cc2)C1=O (stereo not given)	i	i	55.7	i	i	69.6	i	65.7
O=[N+]([O-])c1cc(Br)c(O)c(/C=N/Nc2nnnn2-c2cccc3ccccc23)c1	i	i	52.4	i	i	47.2	nt	nt
COCCN(C(=O)CNC(=O)c1ccco1)C(C(=O)NC1CCCC1)c1cccc(OC)c1 (stereo not given)	i	i	i	i	i	nt	nt	nt
Cc1ccc(NC(=O)CCSc2nnc(C)s2)cc1	i	i	i	nt	i	nt	nt	nt
CCC(C)[C@H](NC(=O)C1CC(=O)N(c2ccc(OC)cc2)C1)C(=O)N1CCCCC1 (stereo not given in full)	i	i	i	i	i	nt	nt	nt
CC(OC(=O)Cc1ccccc1F)C(=O)Nc1ccc(Cl)cn1 (stereo not given)	i	i	i	i	i	nt	nt	nt
CN(C)CC/C=C1/c2ccccc2Sc2c(O)cc(Cl)cc21	i	i	i	i	i	nt	nt	nt
CCc1cc(C(=O)NCC(c2ccc(OC)cc2)N2CCOCC2)sc1C (stereo not given)	i	i	i	i	i	nt	nt	nt
Cc1cc(NC(=O)/C=C/c2ccccc2)no1	i	i	50	i	i	68	i	i
Cc1nnnn1/C(=C\c1ccccc1)C(=O)OCC(=O)N(C)C1CCS(=O)(=O)C1 (stereo not given)	i	i	i	i	i	nt	nt	nt
COc1ccc(C(NC(=O)c2c(F)c(F)c(F)c(F)c2F)c2ccccc2)cc1 (stereo not given)	i	i	62.7	i	i	i	nt	nt
CCN(CC(=O)Nc1c(F)cccc1F)C(=O)CNC(=O)c1ccc(C)s1	i	i	i	i	i	nt	nt	nt
O=S(=O)(c1ccc2nc(N3CCN(c4ccccc4F)CC3)ccc2c1)N1CCCCC1	i	i	i	i	i	nt	nt	nt
COc1cc(CNC(C)c2ccccc2)cc(Cl)c1OCC(=O)Nc1ccccc1 (stereo not given)	i	i	53.0	i	i	i	nt	nt
O=C(C[C@@H]1C/C=C/CC[C@@H](Cc2ccc(F)cc2)C(=O)O[C@@H](c2ccccc2)CNC1=O)NCCO	i	i	i	i	i	nt	nt	nt
CC(C)NC(=O)[C@]1(C)CCC[C@@]2(C)C3CC[C@@]4(C)C[C@]3(CCC21)CC4=O (stereo not given in full)	i	i	58.7	i	i	i	52.8	53.1
COc1cc(/C=C(\C#N)C(=O)NCC2CCCO2)c([N+](=O)[O-])cc1OC (stereo not given)	i	i	i	i	i	nt	nt	nt
CN(CC(=O)Nc1ccc(F)c(F)c1F)C(=O)c1ccc(-n2cncn2)cc1	i	i	i	nt	i	nt	nt	nt
CCN(CC)c1ccc(NC(=O)CSC(=O)c2ccccc2)cc1	i	i	55.8	i	i	54.2	56.5	i
COC(=O)C12CCC3(SCCS3)C(C(=O)OC)(CCC13SCCS3)C2	i	i	58.1	i	i	i	nt	nt
O=C1/C(=C\c2ccco2)SC(=S)N1c1ccc(O)cc1	i	i	81	i	i	61	i	i
Oc1ccc(N=Nc2nc(-c3ccccc3)c(-c3ccccc3)[nH]2)cc1	i	i	50.6	100.0	i	62.0	74.8	i
CC1(C)C2CC[C@]3(C)C(CC=C4[C@@H]5C[C@@](C)(CO)[C@@H]6C[C@@]5(CC[C@]43C)C(=O)O6)[C@@]2(C)CC[C@@H]1O (stereo not given in full)	i	i	55.3	nt	i	57.5	i	i
COc1cccc(C=NNc2nc3ccccc3s2)c1OC	nt	nt	nt	i	nt	nt	nt	nt
Cc1ccc(N2CCN(S(=O)(=O)c3cccs3)CC2C)cc1 (stereo not given)	i	i	55.6	i	i	57.4	57.0	i

Screens (PubChem BioAssay)
